Assay [1] is described as follows: qHTS assay to identify small molecule antagonists of the thyroid receptor (TR) signaling pathway - cell viability counter screen (AID 743064). Note: nearly all actives have a fitted effect of over 50% in size. An outline of the steps:
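In rat pituitary GH3.TRE-Luc reporter cells co-exposed to compound and 1 nM T3 for 23.5 h, cytotoxicity was assessed with CellTiter-Fluor in the same wells, read by fluorescence.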
A general note: Quantitative high-throughput screening tests each substance at several concentrations.

A short description of assay [2]: qHTS assay to identify small molecule antagonists of the thyroid receptor (TR) signaling pathway (AID 743065). Note: series mostly up to about 70 µM; nearly all actives have a fitted effect of over 55% in size. An outline of the steps: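 Antagonism measured as loss of luciferase signal in GH3 cells stably carrying a TRE-luciferase reporter, co-treated with compound and T3 (1 nM final) for 23.5 h at 37 C. Viability was read in the same well by CellTiter-Fluor.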

Assay [3] deals with thyroid hormone receptor (rat, GH3 cells). Briefly: qHTS assay to identify small molecule agonists of the thyroid receptor (TR) signaling pathway (AID 743066; calls by dose curve).
Assay [4] concerns the target Estrogen receptor (Homo sapiens) (UniProt P03372). Briefly: qHTS assay to identify small molecule antagonists of the estrogen receptor alpha (ER-alpha) signaling pathway (AID 743069; active = well fitted curve in the direction sought with a large enough effect in the signal ratio in the repeat runs, not every such curve was filed as active; the % refers to the signal ratio). An outline of the steps:
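Compound effects are measured against 17beta-estradiol stimulation in HEK293 cells with a UAS-controlled beta-lactamase reporter for ER-alpha. Exposure lasts 18 hr at 37C; LiveBLAzer B/G FRET substrate follows for 2 hr at room temperature.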

Assay [5] can be described thus: qHTS assay to identify small molecule antagonists of the estrogen receptor alpha (ER-alpha) signaling pathway - cell viability counter screen (AID 743074; calls by dose curve;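 note: HEK293 cells carrying ER-alpha-UAS-bla reporter stimulated with 17beta-estradiol; nearly all actives have a fitted effect of over 45% in size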).
Assay [6] deals with Estrogen receptor (Homo sapiens) (UniProt P03372). Briefly: qHTS assay to identify small molecule agonists of the estrogen receptor alpha (ER-alpha) signaling pathway (AID 743075; calls by dose curve; note: potency is the fitted concentration of half-maximal effect).
Chain of Estrogen receptor (Homo sapiens) (P03372 whole entry, looked up): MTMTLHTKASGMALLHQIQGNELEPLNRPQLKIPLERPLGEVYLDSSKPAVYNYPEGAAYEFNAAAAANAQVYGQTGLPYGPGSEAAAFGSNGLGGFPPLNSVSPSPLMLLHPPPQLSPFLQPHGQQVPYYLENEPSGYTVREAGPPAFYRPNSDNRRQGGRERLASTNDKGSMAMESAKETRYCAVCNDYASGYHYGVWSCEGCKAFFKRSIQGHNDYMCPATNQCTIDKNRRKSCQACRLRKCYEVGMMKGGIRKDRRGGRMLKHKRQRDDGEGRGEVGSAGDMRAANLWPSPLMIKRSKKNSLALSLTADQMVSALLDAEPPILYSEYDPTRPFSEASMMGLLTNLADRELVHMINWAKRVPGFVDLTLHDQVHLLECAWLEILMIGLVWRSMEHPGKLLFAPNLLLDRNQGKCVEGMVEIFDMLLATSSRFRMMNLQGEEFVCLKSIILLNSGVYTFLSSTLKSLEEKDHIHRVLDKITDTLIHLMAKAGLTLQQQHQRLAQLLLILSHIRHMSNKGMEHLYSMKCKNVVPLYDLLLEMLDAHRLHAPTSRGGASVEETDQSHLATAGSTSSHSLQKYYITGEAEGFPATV
For assay [7] the target is unchanged. The assay can be described thus: qHTS assay to identify small molecule agonists of the estrogen receptor alpha (ER-alpha) signaling pathway using the BG1 cell line (AID 743079). Note: nearly all actives have a fitted effect of over 20% in size. Note: potency is the fitted concentration of half-maximal effect.
The nature of assay [8]: qHTS assay to identify small molecule antagonists of the estrogen receptor alpha (ER-alpha) signaling pathway using the BG1 cell line - cell viability counter screen (AID 743081).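 Note: compound given together with 17beta-estradiol as the ER stimulus; series mostly up to about 70 µM; nearly all actives have a fitted effect of over 45% in size.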
Assay [9] deals with Aromatase (Homo sapiens) (UniProt P11511). The assay can be described thus: qHTS assay to identify aromatase inhibitors (AID 743083). Note: series mostly up to about 70 µM; nearly all actives have a fitted effect of over 55% in size.
Chain of Aromatase (Homo sapiens) (P11511 whole entry, looked up): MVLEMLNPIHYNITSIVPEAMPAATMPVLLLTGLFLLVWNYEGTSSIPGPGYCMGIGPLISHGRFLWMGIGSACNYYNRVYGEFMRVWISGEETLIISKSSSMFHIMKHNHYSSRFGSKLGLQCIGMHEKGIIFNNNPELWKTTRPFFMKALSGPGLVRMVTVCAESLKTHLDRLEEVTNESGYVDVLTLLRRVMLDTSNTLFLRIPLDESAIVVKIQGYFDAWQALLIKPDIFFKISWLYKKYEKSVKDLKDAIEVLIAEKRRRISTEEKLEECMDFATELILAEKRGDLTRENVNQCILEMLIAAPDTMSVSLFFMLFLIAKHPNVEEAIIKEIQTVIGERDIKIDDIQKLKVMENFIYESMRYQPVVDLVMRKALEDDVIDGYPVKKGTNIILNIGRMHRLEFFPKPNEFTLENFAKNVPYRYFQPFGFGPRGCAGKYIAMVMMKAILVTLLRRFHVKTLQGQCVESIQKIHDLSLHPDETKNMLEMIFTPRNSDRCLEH
The nature of assay [10]: qHTS assay to identify small molecule antagonists of the estrogen receptor alpha (ER-alpha) signaling pathway using the BG1 cell line (AID 743080; calls by dose curve;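 note: BG1 cells stimulated with 17beta-estradiol alongside compound; series mostly up to about 70 µM; nearly all actives have a fitted effect of over 25% in size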). Summed up: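 Seeding, 24 h rest, compound transfer from DMSO, 17beta-estradiol addition, 21.5 h incubation, CellTiter-Fluor (30 min, 37 C), then ONE-Glo (30 min, room temperature): this sequence was run on BG1-Luc-4E2 reporter cells.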

This passage reports Potency and outcome results from PubChem BioAssay (Tox21).

Where “and” joins values, the source holds several entries; their conditions need not be identical. Identical values can stand only once. Records with an inconclusive call do not appear. Some structures have more than one record in an assay (separate samples or runs), and their calls can disagree. Calls of active or inactive are those of the source. Unless noted, calls come from the whole dose curve; as a rule, active = well fitted curve in the direction sought with a large enough effect in the repeat runs; inconclusive = weak or mixed curves; inactive = no such curve, though single readings can be large; an effect the other way counts as inactive or inconclusive.

`CC(C)(C)c1cc(Cc2cc(C(C)(C)C)c(O)c(C(C)(C)C)c2)cc(C(C)(C)C)c1O`: the Potency entry in assay [1], in assay [2], in assay [4], in [6], in [7] and in assay [8] was “inactive” in each case. Besides, the Potency result in assay [9] is “inactive”. Also, the call in assay [3] and in assay [5] was inactive.
Take `Nc1nc(N)nc(-c2ccccc2)n1`: the Potency result in [1], in [2], in assay [4], in assay [6], in [8] and in [9] was “inactive” throughout. Further, the call in assay [3] and in [5] was inactive. Moreover, in assay [7], the Potency entry was “inactive and 34.4 µM (active)”.
With `NCCN1CCNCC1`, the Potency result in assay [1], in [2], in assay [4], in assay [6], in [7] and in assay [8] was “inactive” throughout. Further, the Potency entry in assay [9] was “inactive”. The compound was called inactive in [3] and in [10].
In the case of `CCc1ccccc1CC`, the Potency entry in [1], in [2], in assay [4], in assay [6], in [7] and in assay [8] was “inactive” throughout. Further, in assay [9], the Potency result was “inactive”. Moreover, the compound was classed as inactive in [3] and in assay [5].
With `CNC(=O)Oc1ccc2c(c1)[C@]1(C)CCN(C)[C@@H]1N2C`, the Potency entry in assay [1], in [2], in [4], in assay [6], in [7] and in assay [8] was “inactive” each time. For the same compound, the Potency result in assay [9] is “inactive”. In addition, the call in assay [3] and in assay [5] was inactive.
As to `CC(=O)c1ccc(O)cc1`, the Potency result in assay [1], in assay [2], in [6], in assay [7], in [8] and in assay [9] was “inactive” each time. The outcome in [3], in assay [5] and in assay [10] was inactive.
Turning to `CC(=O)CCC=C(C)C`, the Potency result in [1], in [2], in assay [4], in assay [6], in [7] and in assay [8] was “inactive” throughout. Also, the Potency entry in assay [9] was “inactive”. For the same compound, the outcome in assay [3] and in [5] was inactive.
For `CC(C)c1cccc(C(C)C)c1`, the Potency result in assay [1], in [2], in assay [4], in assay [6], in assay [7] and in assay [8] was “inactive” throughout. For the same compound, in assay [9], the Potency result was “inactive”. Moreover, the compound was classed as inactive in [3] and in [5].
As to `CCCCCC(=O)O`, the Potency result in assay [1], in [2], in assay [4], in [6], in assay [7] and in assay [8] was “inactive” throughout. In assay [9], the Potency entry is “inactive”. Moreover, the result in [3] and in assay [5] was inactive.
In the case of `CCOCCOCCOCCO`, the Potency result in assay [1], in assay [2], in assay [8] and in [9] was “inactive” each time. Also, the outcome in [3] and in assay [5] was inactive.
For the compound `O=C(O)c1ccccc1C(=O)O`, the Potency result in [1], in assay [2], in [4], in assay [6], in [7] and in assay [8] was “inactive” each time. The Potency result in assay [9] was “inactive”. In addition, the compound was called inactive in assay [3] and in assay [5].
On to `CCCCCCO`, for which the Potency result in [1], in [2], in assay [4], in [6], in [8] and in assay [9] was “inactive” each time. Also, the result in assay [3], in [5] and in assay [10] was inactive.
Turning to `COc1ccccc1OCC(O)CO` (stereo not given), the Potency entry in [1], in [2], in [8] and in assay [9] was “inactive” throughout. In addition, the call in assay [3] and in [5] was inactive.
For the compound `Nc1ccc(Cl)c(N)c1`, the Potency entry in assay [1], in assay [2], in assay [6], in assay [7], in assay [8] and in assay [9] was “inactive” in each case. For the same compound, the result in [3] and in assay [5] was inactive.
`CCNc1ccccc1`: the Potency entry in assay [1], in assay [2], in [8] and in assay [9] was “inactive” throughout. In addition, the compound was called inactive in assay [3] and in assay [5].
For the compound `COc1cc(OC)c(C(=O)CCCN2CCCC2)c(OC)c1`, the Potency result in [1], in assay [2], in assay [8] and in assay [9] was “inactive” each time. For the same compound, the compound was classed as inactive in [3] and in [5].
As for `CC1(C)S[C@@H]2[C@H](NC(=O)COc3ccccc3)C(=O)N2[C@H]1C(=O)O`, the Potency entry in assay [1], in assay [2], in assay [4], in assay [6], in assay [7] and in [8] was “inactive” each time. Further, the Potency entry in [9] was “inactive”. Also, the call in assay [3] and in assay [5] was inactive.
Turning to `CN(C)CCOC(=O)COc1ccc(Cl)cc1`, the Potency result in [1], in [2], in assay [8] and in assay [9] was “inactive” throughout. Moreover, the result in assay [3] and in assay [5] was inactive.
Consider `O=C(OCC1CCC2OC2C1)C1CCC2OC2C1` (stereo not given), for which the Potency entry in assay [1], in assay [2], in assay [4], in assay [6], in assay [7] and in assay [8] was “inactive” each time. The Potency result in [9] is “inactive”. In addition, the call in assay [3] and in assay [5] was inactive.
`COc1ccc(CCC(C)=O)cc1`: the Potency entry in assay [1], in assay [2], in [8] and in [9] was “inactive” each time. Besides, the call in assay [3] and in assay [5] was inactive.
With `Clc1ccccn1`, the Potency result in assay [1], in [2] and in [8] was “inactive” in each case. Besides, the outcome in assay [3] and in assay [5] was inactive.
For the compound `O=C(O)c1cc2ccccc2cc1O`, the Potency entry in assay [1], in assay [2], in assay [4], in assay [8] and in [9] was “inactive” in each case. In addition, the result in assay [3] and in assay [5] was inactive. In addition, the Potency entry in assay [6] is “inactive and 49 µM [activator] (active)”; in assay [7], 54.1 µM (active) and 48.6 µM (active).
With `COc1ccc(N)c(C)c1`, the Potency entry in [1], in [2], in assay [4], in assay [6], in [8] and in [9] was “inactive” throughout. Moreover, the call in [3], in [5] and in [10] was inactive.
Regarding `CCCCCCCCCCCCCCCC(=O)OC(C)C`, the Potency result in assay [1], in assay [2] and in [8] was “inactive” in each case. The compound was classed as inactive in assay [3] and in assay [5].
As for `CSc1ccc(Cl)cc1`, the Potency entry in assay [1], in [2], in assay [4], in assay [6], in assay [7] and in [8] was “inactive” each time. Further, the Potency result in assay [9] was “inactive”. Also, the compound was classed as inactive in [3] and in [5].
As for `CC(=O)OCc1ccco1`, the Potency result in assay [1], in [2], in assay [4], in assay [6], in assay [7] and in assay [8] was “inactive” throughout. Further, in [9], the Potency result is “inactive”. Moreover, the compound was called inactive in [3] and in assay [5].
`CCOC(=O)n1ccn(C)c1=S`: the Potency result in assay [4], in assay [6], in assay [7], in assay [8] and in assay [9] was “inactive” throughout. For the same compound, the compound was called inactive in [5] and in assay [10].
Consider `N[C@H](Cc1c[nH]c2ccccc12)C(=O)O`, for which the Potency entry in [1], in [2], in [8] and in assay [9] was “inactive” each time. Also, the compound was classed as inactive in [3] and in assay [5].
